About 10,000 (2.8%) of roughly 360,000 compounds were called active. Inconclusive results (about 4%) are left out. The full list was thinned out, with actives kept by preference. Values without a mark were called inactive. Calls follow the shape of the dose curve; as a rule, active = well fitted inhibition curve with a large enough effect; inconclusive = small, poorly fitted or top-dose-only effect; inactive = flat fitted curve, though single readings scatter.
% is scaled to controls: 0 for no effect and ±100 for the full control effect; potency is read from the fitted curve at half-maximal effect.

The target of this experiment is Serine/threonine-protein kinase PLK1 (Homo sapiens) (UniProt P53350). The experiment in a line: qHTS for Inhibitors of PLK1-PDB (polo-like kinase 1 - polo-box domain): Primary Screen. Also: nearly all actives have a fitted effect of over 65% in size. As to max response, negative = inhibition: series mostly up to about 57 µM. The following applies: Plk1 PBD binding of FITC phosphopeptide, fluorescence polarization. The source says: The polo-like kinase 1 (Plk1) is a member of a conserved subfamily of serine / threonine protein kinases that plays a pivotal roles in cell proliferation. It has a C-terminal non-catalytic region called the polo-box domain (PBD) that plays a crucial role in the subcellular localization of the Plk1. […] Furthermore, depletion of the overexpressed Plk1 by RNAi efficiently induces apoptotic cell death in cancer and reduces tumor growth in mouse xenograft models. Thus, targeting Plk1 is an appealing strategy for anti-cancer therapy. Therefore, this project aimed to screen the Molecular Libraries Small Molecule Repository (MLSMR) using a novel approach to find inhibitors that target the Plk1 PBD instead of the conventional N-terminal catalytic domain. This project employed a fluorescence polarization (FP) assay using a FITC-conjugated phospho-9-mer (p-9-mer) peptide and purified human Plk1 PBD protein. The identified small molecule inhibitors of Plk1 PBD can then further be developed into useful tools for biomedical and clinical research that complements or replaces current relevant disease therapy. NIH Chemical Genomics Center [NCGC] NIH Molecular Libraries Probe Centers Network [MLPCN] MLPCN Grant: MH100728 Assay Submitter (PI): Kyung Lee, NCI
Serine/threonine-protein kinase PLK1 (Homo sapiens), sequence (P53350 whole entry, looked up, the tested form may be a part): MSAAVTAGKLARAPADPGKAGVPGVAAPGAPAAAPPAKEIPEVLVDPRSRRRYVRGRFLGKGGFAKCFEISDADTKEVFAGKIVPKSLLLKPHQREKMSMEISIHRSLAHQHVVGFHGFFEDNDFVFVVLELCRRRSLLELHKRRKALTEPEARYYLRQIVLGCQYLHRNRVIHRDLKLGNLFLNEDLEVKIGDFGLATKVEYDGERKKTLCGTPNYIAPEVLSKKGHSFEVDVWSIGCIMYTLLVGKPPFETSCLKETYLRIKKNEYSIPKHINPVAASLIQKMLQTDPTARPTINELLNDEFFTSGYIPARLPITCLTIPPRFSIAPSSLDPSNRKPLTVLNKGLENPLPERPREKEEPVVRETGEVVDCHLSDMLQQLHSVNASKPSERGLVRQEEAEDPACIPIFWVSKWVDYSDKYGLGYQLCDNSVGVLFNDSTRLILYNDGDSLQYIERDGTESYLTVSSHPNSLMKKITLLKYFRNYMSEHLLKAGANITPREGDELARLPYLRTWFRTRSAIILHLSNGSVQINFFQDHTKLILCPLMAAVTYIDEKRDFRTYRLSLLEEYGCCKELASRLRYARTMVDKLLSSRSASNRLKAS
Four microliter of 25 nM FITC-p-9-mer + 60 nM Plk1 PBD in buffer solution (final concentrations 25 nM and 60 nM respectively) or 4 uL of 25 nM FITC-p-9-mer (final concentration 25 nM) in buffer will be dispensed into a 1,536 Greiner medium-binding black solid plate. Small molecules at final concentrations of 18 nM to 57 uM and positive control phospho-9-mer (sequence: Ac-PPLHSpTAI-NH2) at final concentrations 26 nM to 57 uM and phospho-13-mer (sequence: Ac-[…]pTAI-NH2) at final concentrations of 1 nM to 2.3 uM will be pin-transferred (23 nL) to the plate via a Kalypsys pin-tool robotics equipped with a 1,536-pin array. The reaction plate will be centrifuged for 1 min at 1000 rpm and incubated at room temperature for 10 min. The FITC fluorescence signals will be read using the PerkinElmer ViewLux plate reader at 480 / 20 nm excitation and 540 / 20 nm S and P polarization emission wavelengths. Reagent bottles will be kept submerged into 4 °C recirculating chiller bath and all liquid lines will be covered with aluminum foil to minimize degradation. Library plates will be screened starting from the lowest to the highest concentrations to minimize compound carryover. Vehicle only plates, with DMSO being pin-transferred instead of compound solutions, will be included regularly throughout the screen to record any systematic shifts in assay signal.
Consider `Cc1cccc(NC(=O)OC2CN3CCC2CC3)c1` (stereo unspecified), for which the max response, negative = inhibition is 3.5%.
Still for that read-out and setting: as for `C=CC12CN(C)[C@@H]3C4CO[C@H](C[C@H]41)[C@]1(C(=O)Nc4ccccc41)[C@@H]32` (stereo partly specified), the figure is -7.71%.
In the case of `Cc1ccc2c(c1)=C/C(=C\c1c(O)[nH]c(=O)[nH]c1=O)C(=O)N=2`, the Potency was 11.9 µM (active).
In the case of `CCOC(=O)C1SC2(C(F)(F)C(F)F)CC1(O)c1c(c(OC)c3occc3c1OC)O2` (stereo unspecified), the max response, negative = inhibition is 0.906%.
Still for that read-out and setting: as for `C[N+]12CN3CN(CN(C3)C1)C2`, the figure is -1.32%.
`COc1ccc(NC(=O)N2Cc3ccccc3-n3nncc3C2)cc1`: the max response, negative = inhibition is -7.51%.
As to `COC(=O)C[C@H]1CC[C@H]2NC[C@@H](O)COC[C@@H]2O1`, the max response, negative = inhibition was -11.8%.
On the same count and under the same terms, as for `C/C=C/CC1(CC)C(=O)NC(=S)NC1=O`, the figure is -7.94%.
Same read-out and setting: to `O=C(Nc1cccc(OC(=O)N2CCCCC2)c1)N1CCOCC1` belongs -15.9%.
On the same count and under the same terms, to `CN1CCC(OC(=O)c2cccc(F)c2)CC1` belongs -15.3%.
As to `CCOc1ccc(C2SCC(=O)Nc3c2c(C)nn3C2CCOC(C)(C)C2)cc1` (stereo unspecified), the max response, negative = inhibition is -3.25%.
Still for that read-out and setting: as for `O=C(c1cc(S(=O)(=O)N2CCOCC2)ccc1F)N1CCC2(CC1)OCCO2`, the figure is -4.68%.
The same measure, in the same setting: to `CN1CCN(C(=O)COc2ccc(C(C)(C)C)cc2Br)CC1` belongs -4.1%; to `O=c1c2ccccc2[nH]c(=S)n1-c1cccc(Cl)c1`, -18.6%.
On to `O=c1[nH]c(=S)[nH]c(O)c1/C=C1\C=Nc2ccccc21`, for which the Potency is 1.19 µM (active).
As for `COc1ccc(CCn2c(O)c(C=NCCCn3ccnc3)c(=O)[nH]c2=O)cc1OC`, the max response, negative = inhibition was -4.17%.
`O=C1NC(=O)N(CCc2ccc(F)cc2)C(=O)/C1=C/C=C/c1ccccc1`: the Potency is 0.532 µM (active).
Take `Cc1noc(C)c1CSc1nc2cc(S(=O)(=O)N3CCOCC3)ccc2o1`: the Potency was 21.2 µM (active).
For `CCCC[N+]1(C)C2CC(OC(=O)C(CO)c3ccccc3)CC1C1OC12` (stereo unspecified), the max response, negative = inhibition is -0.372%.
The same measure, in the same setting: as for `COc1ccc(-c2nn(CCC#N)cc2C(=O)O)cc1`, the figure is -2.51%; as for `O=C(NC(=S)N1C[C@H]2C[C@H](C1)c1cccc(=O)n1C2)c1ccc(F)cc1`, -8.97%.
On to `COc1ccccc1NC(=O)N1C[C@@H]2C[C@@H](C1)c1cccc(=O)n1C2`, for which the max response, negative = inhibition is -7.73%.
The same measure, in the same setting: as for `CC(=NCc1ccc2c(c1)OCO2)c1c(O)[nH]c(=O)[nH]c1=O`, the figure is -14.7%; as for `Cc1cc(=O)oc2c(C)c(OCC(=O)N3CCN(Cc4ccc5c(c4)OCO5)CC3)ccc12`, -7.37%.
As for `CCN1C(=O)C(=Cc2c(C)n(CC(=O)NCC3CCCO3)c3ccccc23)C(=O)N(CC)C1=S` (stereo unspecified), the Potency is 1.06 µM (active).
`COc1cccc(C(c2nnnn2-c2ccc3c(c2)OCCO3)N2CCC3(CC2)C(=O)NCN3c2ccccc2)c1OC` (stereo unspecified): the max response, negative = inhibition was -7.89%.
Still for that read-out and setting: to `C[C@]12CCCCC1=CC(=O)C1C2CC[C@@]2(C)C1C[C@@H](F)[C@@H]2O` (stereo partly specified) belongs 2.07%; to `CC12CCC3C(CCC4CC(=O)CCC43C)C1CC(=NO)C2=O` (stereo unspecified), 6.72%.
Same read-out and setting: as for `CC=C(C)C(=O)OC1CCN2CC=C(COC(=O)C(O)(C(C)OC)C(C)(C)O)C12` (stereo unspecified), the figure is -10.3%.
For the molecule `c1ccc(Cc2nn3c(Cn4cnc5ccccc54)nnc3s2)cc1`, the Potency was 11.9 µM (active).
Turning to `O=C(O)CCn1cc(C=C2C(=O)NC(=S)NC2=O)c(-c2cccc(Br)c2)n1`, the Potency is 4.74 µM (active).
On to `CC(C)(C)c1ccc(OC(=O)N2CCCCC2)cc1`, for which the Potency was 23.8 µM (active).
Regarding `COC(=O)C1=C(c2ccc(-c3ccccc3)c(F)c2)C[C@@H]2CC[C@H]1N2C(=O)NCc1ccc(F)cc1`, the max response, negative = inhibition is -10.9%.
As to `COc1ccc(-n2nnnc2C(c2cccc3ccccc23)N2CCC(n3c(=O)[nH]c4ccccc43)CC2)cc1` (stereo unspecified), the max response, negative = inhibition was -4.82%.
Consider `O=c1[nH]c(O)c(C=Nc2cc(F)cc(F)c2)c(=O)[nH]1`, for which the max response, negative = inhibition is -3.46%.
The same measure, in the same setting: as for `CCc1cccc2c(C#N)cn(CC(=O)N3CCOCC3)c12`, the figure is -5.32%; as for `C=C(C)C1(CCCC)C(=O)NC(=S)NC1=O`, 0.58%; as for `CCOP(=O)(OCC)C(NC(=O)NC)C(N)=O` (stereo unspecified), 0.136%.
On the same count and under the same terms, as for `O=c1[nH]c2ccccc2n1C1CCN(C(c2ccnc3ccccc23)c2nnnn2Cc2ccccc2)CC1` (stereo unspecified), the figure is 3%.
The same measure, in the same setting: as for `Cn1c(C(=O)N2CCC(C(=O)N3CCC4(CC3)OCCO4)CC2)cc2sccc21`, the figure is -6.93%; as for `CC(CC(C#N)(c1ccccc1)c1ccccc1)N1CCCCC1` (stereo unspecified), -6.42%.
Regarding `COc1ccccc1N=Nc1c(O)[nH]c(=S)[nH]c1=O`, the max response, negative = inhibition is 13.3%.
`CCCCCCCCCCCCn1ccc(=N)cc1`: the max response, negative = inhibition is -4.33%.
`N=c1ccccn1Cc1ccccc1`: the max response, negative = inhibition was -5.72%.
Same read-out and setting: as for `CC[N+](CC)(CC)CCCCCCCCCC[N+](CC)(CC)CC`, the figure is 3.96%; as for `CC(C)N(CC#CCC1(O)c2ccccc2-c2ccccc21)C(C)C`, 4.02%.

For the origin of these results see PubChem BioAssay AID720504 (National Center for Advancing Translational Sciences (NCATS), 2013).
